For twelve molecules, outcome and AC50 results are on record in PubChem BioAssay (EPA / NIEHS).

Molecules are shown by their SMILES. Values joined by “and” are separate entries in the source; they are usually repeats but may differ in a detail not shown here. Equal values may be shown once. Inconclusive results are not listed. Active and inactive are the calls of the source. How the source made its calls, unless noted: active means hit-call score of the fitted dose curve at least 0.9, where 1 is the maximum; inconclusive means response in the unintended direction; inactive means score below 0.9.

Assay [1] concerns the target Cellular tumor antigen p53 (Homo sapiens) (UniProt P04637). As to the kind of experiment: TOX21_p53_BLA_p3_ratio: Tox21 HCT-116 p53 Agonism Beta-lactamase Assay, Ratio, Phase 3 (AID 2283596). The procedure, abridged:
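HCT116 p53-bla cells (4000/well) given compound in DMSO (217-fold dilution) after 5 h, incubated 16 h at 37C. CCF4-AM substrate 2 h at room temperature; 460/530 nm emission ratio, gain fitted against DMSO.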

Assay [2] can be described thus: TOX21_p53_BLA_p4_viability: Viability Assessment in the Tox21 HCT-116 p53 Agonism Beta-lactamase Assay, Phase 4 (AID 2283597).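 Further: hits lower the luminescence signal meaning cytotoxicity.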 The procedure, abridged:
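We seeded HCT116 p53 reporter cells at 4000/well and waited 5 h. We then added compounds in DMSO at a 217-fold dilution and incubated for 16 h. Viability was read as CellTiter-Glo luminescence after 30 min at RT.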

For assay [3], the target named is Cellular tumor antigen p53 (Homo sapiens) (UniProt P04637). The experiment in a line: TOX21_p53_BLA_p5_ratio: Tox21 HCT-116 p53 Agonism Beta-lactamase Assay, Ratio, Phase 5 (AID 2283599). The procedure, abridged: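 HCT-116 p53-bla cells (4000/well) plated 5 h, dosed with compound (217-fold DMSO dilution) for 16 h at 37 C; CCF4-AM substrate 2 h at room temperature. Activity is the 460/530 nm emission ratio (405 nm excitation), fitted in gain-of-signal direction versus DMSO.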

Assay [4] can be described thus: TOX21_p53_BLA_p5_viability: Viability Assessment in the Tox21 HCT-116 p53 Agonism Beta-lactamase Assay, Phase 5 (AID 2283600). In a few lines:
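Compounds, pinned from DMSO at 217-fold dilution, were left on the cells for 16 h. The viability endpoint was ATP content measured by CellTiter-Glo luminescence, where falling signal reflects cytotoxicity.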

Assay [5] has as its target Cellular tumor antigen p53 (Homo sapiens) (UniProt P04637). As to the kind of experiment: TOX21_p53_BLA_p4_ratio: Tox21 HCT-116 p53 Agonism Beta-lactamase Assay, Ratio, Phase 4 (AID 2283601). The procedure, abridged:
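HCT-116 p53 beta-lactamase reporter cells (4000/well) preincubated 5 h, then compound (217-fold dilution of DMSO stock) for 16 h at 37C. CCF4-AM substrate added 2 h at room temperature; 460/530 nm emission ratio fitted upward versus DMSO.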

A short description of assay [6]: ACEA_AR_agonist_AUC_viability: ACEA Biosciences xCELLigence Real-Time Cell Analysis on Androgen Receptor Agonism for Viability (AID 2283775). In a few lines:
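Read-out is area under the impedance curve at 80 h post-dose in 22Rv1 cells, with DMSO as baseline and signal loss taken as reduced viability. Compounds ran in duplicate from 100 uM final.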

A short description of assay [7]: ACEA_AR_antagonist_AUC_viability: ACEA Biosciences xCELLigence Real-Time Cell Analysis on Androgen Receptor Antagonism for Viability (AID 2283776).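 Further: 22Rv1 human prostate cancer cells growing on impedance electrode plates; area under impedance growth curve at 80 h after dosing as viability; hits lower the growth signal relative to DMSO meaning cytotoxicity.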 In a few lines: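 Viability endpoint from label-free cell-index monitoring: 22Rv1 cultures treated with an eight-point 1:4 dilution series starting at 100 uM final, AUC at 80 h fitted against DMSO.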
Assay [8] relates to Thyroperoxidase (TPO), gene 54314. As to the kind of experiment: CCTE_Simmons_AUR_rTPO: CCTE's Amplex UltraRed Assay for Thyroperoxidase (TPO) Inhibition, Simmons Lab (AID 2283662).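 Further: potency for loss of signal meaning inhibition of peroxidase activity.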 The procedure, abridged:
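Endpoint is decreased Amplex UltraRed fluorescence after a 30-min, 37C reaction of rat thyroid microsomes with 300 uM H2O2. Eight test concentrations (5 nM–87.5 uM final) in 0.5% DMSO, three biological replicates each.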

A short description of assay [9]: CCTE_Simmons_CellTiterGLO_HEK293T: Viability Assessment in CCTE's Assays for Thyroperoxidase (TPO) Inhibition, Simmons Lab (AID 2283665).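 On AC50: cells exposed to compound for 24 h before readout; actives reduce ATP signal below DMSO vehicle meaning cytotoxicity.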 The procedure, abridged: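 Cytotoxicity counter-screen: human HEK293T cells in low-serum (1% FBS) medium receive test chemical, 5 nM to 87.5 uM final, for 24 h; ATP is quantified by luciferase luminescence.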
In general terms: ATP-based viability assays read luminescence as a measure of living cells.

Assay [10] concerns the target Luciferin 4-monooxygenase (Photinus pyralis) (UniProt P08659). As to the kind of experiment: CCTE_Simmons_QuantiLum_inhib_2: CCTE's Firefly Luciferase Inhibition Assay, Simmons Lab (AID 2283767).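 On AC50: potency for inhibitors that lower luciferase luminescence relative to DMSO.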 In a few lines: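 Counter-screen for nonspecific enzyme inhibition: purified firefly luciferase incubated 30 min at 37C with chemicals up to 87.5 uM final, then luminescence measured after luciferin/dATP injection; activity fitted against DMSO baseline.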

A short description of assay [11]: CEETOX_H295R_MTT_cell_viability: Viability Assessment in the CeeTox HT-H295R MTT Assay (AID 2283718; active means hit-call score of the fitted dose curve at least 0.9, where 1 is the maximum; inactive means score below 0.9;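 further: curve fitted both ways so AC50 may mark viability loss or gain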). In a few lines:
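Human H295R adrenal cells, prestimulated 48 h with 10 uM forskolin, were exposed 48 h to chemicals in 0.1% DMSO. Viability was measured in the same wells by MTT (0.5 mg/ml, 4 h, 37 C), absorbance 570/650 nm, as percent of controls.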

Broadly, the AC50 is the concentration at which the activity in the assay is half-maximal.

Chain of Cellular tumor antigen p53 (Homo sapiens) (P04637 whole entry, looked up): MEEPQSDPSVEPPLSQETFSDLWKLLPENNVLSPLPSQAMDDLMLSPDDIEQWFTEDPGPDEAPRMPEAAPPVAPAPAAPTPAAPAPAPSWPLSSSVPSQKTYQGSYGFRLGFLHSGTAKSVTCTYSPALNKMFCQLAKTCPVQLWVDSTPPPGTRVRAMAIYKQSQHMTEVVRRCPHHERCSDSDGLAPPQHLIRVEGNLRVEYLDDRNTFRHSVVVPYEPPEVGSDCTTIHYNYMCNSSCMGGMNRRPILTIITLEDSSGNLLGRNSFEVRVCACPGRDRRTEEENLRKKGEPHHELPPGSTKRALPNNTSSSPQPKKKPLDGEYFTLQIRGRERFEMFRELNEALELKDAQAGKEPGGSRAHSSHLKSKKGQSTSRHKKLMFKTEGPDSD
Chain of Luciferin 4-monooxygenase (Photinus pyralis) (P08659 whole entry, looked up): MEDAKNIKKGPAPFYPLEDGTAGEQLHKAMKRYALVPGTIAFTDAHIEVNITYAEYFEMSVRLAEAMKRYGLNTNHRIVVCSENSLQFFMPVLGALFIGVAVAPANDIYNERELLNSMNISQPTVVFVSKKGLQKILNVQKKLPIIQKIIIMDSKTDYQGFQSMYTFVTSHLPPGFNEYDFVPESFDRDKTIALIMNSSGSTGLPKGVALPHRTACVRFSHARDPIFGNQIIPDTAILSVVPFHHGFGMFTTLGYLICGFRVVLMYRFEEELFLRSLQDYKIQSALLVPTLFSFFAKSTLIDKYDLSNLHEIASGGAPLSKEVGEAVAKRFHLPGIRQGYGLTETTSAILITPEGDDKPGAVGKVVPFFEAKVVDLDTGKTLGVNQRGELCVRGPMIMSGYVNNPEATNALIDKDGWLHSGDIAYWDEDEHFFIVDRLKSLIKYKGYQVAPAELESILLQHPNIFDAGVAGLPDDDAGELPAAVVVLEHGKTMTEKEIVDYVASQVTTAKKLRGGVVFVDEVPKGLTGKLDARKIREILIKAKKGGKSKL

With `Nc1ccc([N+](=O)[O-])cc1O`, the result in assay [1], in assay [2], in [3], in assay [4] and in [5] was inactive.

In the case of `FC(F)(F)C(F)(F)C(F)(F)C(F)(F)CCI`, the outcome in assay [1], in assay [3], in assay [4] and in assay [5] was inactive.

On to `Oc1ccc(Nc2ccccc2)cc1`, for which the result in assay [1], in assay [3] and in assay [5] was inactive.

For `CCCCNc1ccccc1`, the outcome in assay [1], in [2], in [3] and in [5] was inactive.

Turning to `CCCCCCOC(=O)c1ccccc1O`, the outcome in assay [1], in [2], in assay [3], in assay [4], in assay [6] and in assay [7] was inactive.

In the case of `CCC(=O)OCCc1ccccc1`, the result in assay [1], in [3], in assay [4] and in [5] was inactive.

As to `CC/C=C\CCOC(=O)c1ccccc1`, the outcome in assay [1], in assay [2], in assay [3] and in [5] was inactive.

For `Cc1ccc(S(=O)(=O)NCl)cc1`, the result in assay [1], in [2], in assay [3], in [4] and in [5] was inactive.

On to `CCCCOc1ccc(N)cc1`, for which the outcome in assay [1], in assay [2], in assay [3], in [4], in assay [9] and in assay [10] was inactive. Besides, the AC50 in assay [8] is 869 nM (active).

For `C#C[C@]1(O)CC[C@H]2[C@@H]3CCc4cc(OC)ccc4[C@H]3CC[C@@]21C`, the outcome in [1], in assay [2], in assay [3], in [4], in assay [5] and in assay [6] was inactive. Moreover, the outcome in [7] was inactive. The AC50 in assay [11] was 44 µM (active).

On to `CC(Cc1ccc(O)c(O)c1)C(C)Cc1ccc(O)c(O)c1` (stereo unspecified), for which the AC50 in [1] is 75.1 µM (active); in [2], 46.1 µM (active); in assay [3], 81.3 µM (active); in [5], 75.5 µM (active); in [8], 550 nM (active); in [9] it was 87 µM (active). The AC50 in assay [11] is 37.4 µM (active); in assay [10], 16.1 µM (active). The call in assay [4], in [6] and in assay [7] was inactive.

For `CCN(CC)c1ccc2c(C)cc(=O)oc2c1`, the AC50 in [1] is 40.9 µM (active) and 38.6 µM (active); in assay [3], 38.6 µM (active) and 31.6 µM (active); in assay [5], 41.6 µM (active) and 36 µM (active). Moreover, the molecule was called inactive in assay [2] and in [4].
